# Screens from PubChem BioAssay.
# Rab9 prom act – qHTS Assay for Rab9 Promoter Activators | Potency, µM (highest dose often 9.22 µM), for the others: at the highest dose activation, negative = inhibition, usual class: activators | AID 485297, 2010 | Huh7 Rab9 promoter-luciferase reporter, luminescence, 24 h | actives 2.8% (n = 320,000); further: % of control where 0% means no effect; nearly all actives have a fitted effect of over 60% in size
#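 Luminescence from Amplite-detected luciferase (10 minutes, ambient) reports Rab9 promoter activation. Before that, stable Rab9-luciferase Huh7 cells (1500/well, reduced-serum OP-MEM I plus 10% FBS) were exposed to compound for 24 hours at 37C.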
# NPC1 prom act – qHTS Assay for NPC1 Promoter Activators; Huh7 NPC1 promoter luciferase reporter, 24 h; Potency, µM (top dose mostly 9.22 µM), for the others: top-dose activation, most hits filed as activators; actives 2.4% (n = 320,000); AID 485313, 2010; further: % of control where 0% means no effect; nearly all actives have a fitted effect of over 60% in size
#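 Luminescence from an NPC1 promoter-driven luciferase reporter in stably transfected Huh7 cells was measured after 24 h compound treatment at 37 °C, followed by 10 min ambient incubation with luciferase detection reagent.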
# FLuc counter – qHTS profiling assay for firefly luciferase inhibitor/activator using purifed enzyme and Km concentrations of substrates (counterscreen for miR-21 project) | purified FLuc, Km substrates, luminescence inhibition | actives 6.9% (n = 360,000) | Potency, µM (top dose mostly 57.5 µM), inactives show top-dose activity change, negative = inhibition, hits mostly inhibitors | Luciferin 4-monooxygenase (Photinus pyralis), P08659;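 further: plate controls were vehicle for no effect and reference inhibitor for full effect; nearly all actives have a fitted effect of over 55% in size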
# Target sequence (P08659 whole entry, looked up): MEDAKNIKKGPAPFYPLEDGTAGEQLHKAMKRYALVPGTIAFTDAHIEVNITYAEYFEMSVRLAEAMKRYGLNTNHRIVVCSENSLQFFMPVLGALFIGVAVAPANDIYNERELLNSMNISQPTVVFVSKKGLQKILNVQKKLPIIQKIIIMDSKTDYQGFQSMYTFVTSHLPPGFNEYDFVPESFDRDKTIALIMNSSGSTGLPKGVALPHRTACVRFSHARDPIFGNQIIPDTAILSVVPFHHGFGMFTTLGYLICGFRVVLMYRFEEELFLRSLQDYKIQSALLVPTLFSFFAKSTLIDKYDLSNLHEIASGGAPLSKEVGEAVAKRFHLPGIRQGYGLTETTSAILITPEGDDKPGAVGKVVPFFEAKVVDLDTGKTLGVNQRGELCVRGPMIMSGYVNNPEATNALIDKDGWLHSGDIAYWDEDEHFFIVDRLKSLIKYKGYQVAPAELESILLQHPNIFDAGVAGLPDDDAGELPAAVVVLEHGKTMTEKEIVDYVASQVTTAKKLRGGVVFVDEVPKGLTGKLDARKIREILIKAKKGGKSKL
#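 Biochemical qHTS of compounds, final roughly 60 µM downward over six points, against 10 nM purified firefly luciferase using Km concentrations of substrates (10 uM D-luciferin, 10 uM ATP) in Tris acetate pH 7.5 buffer; luminescence output.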
# SMN2 splice up – qHTS Assay for Enhancers of SMN2 Splice Variant Expression. HEK293 SMN2-luciferase splicing reporter, luminescence, 30-36 h. Potency, µM (highest dose often 46.1 µM), for inactives: top-dose activity change, positive = activation, hits mostly activators. actives 2.8% (n = 210,000). AID 1458, 2008; further: % of control where 0% means no effect; nearly all actives have a fitted effect of over 55% in size
#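 qHTS luciferase splicing reporter: luminescence rises when SMN2 exon 7 is included in transfected HEK293 cells. Compound exposure lasted 30-36 h at 37C, with 4.5 mM final sodium butyrate as control, followed by a ONE-Glo read.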
# p53 reactivation – qHTS assay for re-activators of p53 using a Luc reporter; actives 0.063% (n = 320,000); AID 504706, 2011; H1299 p53-A138V BP100-luciferase reporter, luminescence, 24 h; Potency, µM (top dose mostly 92.2 µM), for the others: at the top dose activity change, positive = activation, usual class: activators; further: % of control where 0% means no effect; nearly all actives have a fitted effect of over 45% in size
#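 p53-null H1299 cells stably carrying temperature-sensitive p53-A138V and a BP100-luciferase reporter were pinned with compounds (4-point, 1:5 series) and held 24 hrs at 37 deg C. Luminescence was read 10 min after detection reagent.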
# ELG1 genotox – qHTS screen for small molecules that induce genotoxicity in human embryonic kidney (HEK293T) cells expressing luciferase-tagged ELG1; AID 504466, 2011; Potency, µM (highest dose often 46 µM), without a hit: at the highest dose activity change, positive = activation, hits mostly activators; actives 1.3% (n = 330,000); HEK293T ELG1-luciferase reporter, luminescence, 16 h; further: % of control where 0% means no effect; nearly all actives have a fitted effect of over 60% in size
#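 HEK293T cells expressing luciferase-tagged ELG1 were exposed to compound or DMSO vehicle for 16 hr at 37 °C and 5% CO2. Luciferase activity was then measured with ONE-Glo after 30 min at room temperature.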
# The depositor's hits bear a star; ? = inconclusive; / = no result given; [ ] = another dose, or the depositor's remark. In the library only some 7.4% were active in any assay of this set; here they are far more common. The call rests on the fitted dose curve; in most records, active means well fitted curve in the direction sought with a large enough effect; inconclusive means small, poorly fitted or top-dose-only effect, or another doubt; inactive means no such curve, though single readings can be large; an effect the other way counts as inactive or inconclusive. Potency means the concentration at half of the fitted maximal effect.
SMILES,Rab9 prom act,NPC1 prom act,FLuc counter,SMN2 splice up,p53 reactivation,ELG1 genotox
O=C(NC(=O)c1ccccc1O)c1ccc(C(F)(F)F)cc1,?,?,3.01µM*,/,20.2%,5.2%
CCOc1ccccc1-c1cc(-c2n[nH]c(=S)n2CC)c2ccccc2n1,-1.9%,1.0%,4.0%,-11.3%,-3.8%,-10.1%
COC(=O)CNC(=O)c1cccc(-c2ccc(OC)cc2)c1,14.8%,7.7%,19µM*,4.3%,-2.7%,4.2%
COc1cccc(Nc2ccc(-n3ccnc3)nn2)c1,10.0%,12.7%,?,/,3.1%,5.3%
COC(=O)c1ccc(Cn2nc(-c3cc(C)ccc3C)ccc2=O)cc1,-7.9%,-6.8%,1.9%,/,-1.6%,-1.1%
COc1ccc2oc(-c3ccc(C)c(NC(=O)Cc4ccc(Cl)cc4)c3)nc2c1,/,/,-14.9%,4.4%,/,/
COc1ccc2occ(C(=O)c3ccccc3)c2c1,?,29.5%,13.5µM*,?,2.4%,?
Cc1ccc2c(=O)cc(CSc3ncn[nH]3)[nH]c2c1C,/,/,-11.8%,/,/,/
CCCCN=Cc1sc2ccc(OCC)cc2c1O,24.1%,17.4%,21.3µM*,15.6%,?,14.3%
O=C(O)c1cccc(NC(=O)c2ccc3c(c2)C(=O)N(c2cccc([N+](=O)[O-])c2)C3=O)c1,-0.8%,1.8%,3.79µM*,/,-0.3%,0.0%
CCCc1nnc(SCC(=O)Nc2nnc(CC)s2)n1CC1CCCO1 (centres undefined),-0.3%,-5.3%,3.1%,/,6.4%,-4.0%
O=C(O)c1ccccc1NC(=O)C1CCCO1 (centres undefined),/,/,-2.0%,-0.7%,/,/
Nc1ccc(NC(=O)c2cccs2)cc1,23.4%,9.3%,-16.7%,/,0.5%,8.8%
COc1ccc(-n2cc(C(=O)NCc3ccc(Cl)cc3)c3ccccc3c2=O)cc1,/,/,0.4%,/,/,/
N#CC1=C2Sc3ccccc3N2CCCC1=O,?,?,-18.9%,5.9%,?,?
Cn1c(NC(=O)c2cccc(Cn3cc(Cl)cn3)c2)nc2ccccc21,2.24µM*,2.24µM*,19µM*,12.6µM*,?,10.3µM*
COc1cc(/C=N/c2oc(C)c(C)c2C#N)cc(Br)c1O,-2.6%,-0.9%,15.1µM*,/,4.1%,0.2%
COCCN(C(=O)c1cccc(-n2cnnn2)c1)c1c(N)n(CC(C)C)c(=O)[nH]c1=O,-2.6%,0.0%,0.4%,/,8.4%,?
Cc1ccc(C)c(Nc2cc(C(=O)NC3CCCC3)c3ccccc3n2)c1,/,/,-4.6%,6.2%,/,/
O=[N+]([O-])c1ccccc1/C=N\Nc1nccs1,0.9%,-1.8%,0.1%,/,/,-0.8%
COC(=O)c1ccc(NC(=O)CN(c2ccc(OC)cc2)S(C)(=O)=O)cc1,2.51µM*,?,15.1µM*,?,?,?
COc1cc2c(C#N)c(N3CCCCC3)nc(N)c2c(N)n1,11.5%,13.0%,4.78µM*,6.1%,27.5%,?
CCOC(=O)c1cnc2cc(-c3ccc(Cl)cc3)nn2c1-c1ccccc1,/,/,-0.2%,-13.7%,/,/
O=C(CC(c1ccccc1)c1cc(Br)ccc1O)NCC1(c2ccccc2)CCCC1 (centres undefined),/,/,-3.7%,-81.5%,/,/
O=C(/C=C/c1ccccc1)NC(=O)c1ccccc1O,?,?,1.69µM*,/,28.2µM*,?
SMILES,Rab9 prom act,NPC1 prom act,FLuc counter,SMN2 splice up,p53 reactivation,ELG1 genotox
Cc1cc2ncc(-c3ccccc3)nc2cc1C,0.794µM*,1.26µM*,0.601µM*,5.01µM*,?,1.64µM*
CC(=O)Nc1ccc(NC(=O)Nc2ccc(C)c(C)c2)cc1,14.9%,-0.5%,-1.9%,6.8%,3.2%,?
CCOC(=O)CC(=O)Nc1nc2ccccc2s1,3.7%,0.6%,-15.7%,2.7%,6.2%,?
O=C(NCCCc1nc2ccccc2n1Cc1ccc(Cl)cc1Cl)c1ccco1,/,/,-7.7%,-18.2%,/,/
C=CCNC(=O)c1ccc(-c2nc(-c3ccc(Cl)c(Cl)c3)cs2)cc1,1.0%,-3.6%,0.9%,-7.2%,-3.4%,1.6%
Cc1csc(NC(=O)c2ccc3c(=O)n4c(nc3c2)CCCCC4)n1,1.12µM*,3.55µM*,8.49µM*,/,?,15.9%
CCOc1ccc(C2C(C(=O)Nc3ccccc3)=C(C)Nc3nc(SCc4cccc(OC)c4)nn32)cc1 (centres undefined),/,/,4.5%,/,/,/
COc1ccc2occ(C(C)=O)c2c1,-1.3%[1.84 µM],1.6%,-2.2%,-19.0%,0.3%,-1.3%
Cn1c(NCc2cccs2)nc2ccccc21,?,29.6%,?,11.2µM*,?,23.1µM*
O=C(O)c1ccc(Cc2ccccc2C(=O)O)cc1,/,/,/,-14.0%[9.22 µM],/,/
COc1cc(NS(=O)(=O)c2ccc3c(c2)CCN3S(C)(=O)=O)cc(OC)c1,/,/,-17.7%,/,/,/
O=C1NCCN/C1=C\C(=O)c1ccc(Cl)cc1,3.55µM*,1.58µM*,10.7µM*,/,10.9%,?
N#CC1=C2SC=C(c3ccc(Br)cc3)N2CCCC1=O,1.58µM*,?,5.36µM*,15.8µM*,11.9%,18.7%
CCc1ccc(NC(=O)Nc2cccc(OC)c2)cc1,3.16µM*,2.82µM*,2.69µM*,14.1µM*,7.2%,?
Nc1nc(Nc2ccc(Cl)cc2Cl)nc(C(F)(F)F)n1,?,?,?,?,?,18.4µM*
CC(C)(C)NC(=O)Nc1ccc2nccnc2c1,3.55µM*,3.55µM*,23.9µM*,?,?,?
O=C(NCc1ccc(-c2nc3ccccc3s2)cc1)c1ccco1,?,?,6.01µM*,13.8%,?,13.8%
Nc1ncc(S(=O)(=O)N2CCN(c3ccccc3)CC2)cn1,/,/,-2.5%,/,/,/
